# Compounds without any hit were thinned out: in the full panel of roughly 83,000, 20% have a hit.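 Cells were grown in 96-well plates and exposed to the test compound at a single concentration for 48 hours; results are reported as percent growth, with values below 10 considered active.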 Values without a mark were called inactive. Calls of active or inactive are those of the source.
# Test system: MDA-MB-468 breast
# Test: NCI-60 one-dose screen, 48 h (100 = growth as untreated, 0 = no growth, -100 = all killed)
# Conditions: 10 µM unless noted
row,SMILES,growth
1,Cc1nc2ncccc2nc1Nc1ccc(S(=O)(=O)Nc2cncs2)cc1,97.7%
2,O=C1c2[nH]cc(CN[C@@H]3CCCN3)c2C(=O)c2c1c(O)c1ccccc1c2O,-92.4% (active)
3,CC(=O)Nc1nc(C)c(C(=O)NNC=O)s1,116%
4,COCCNCC(O)Cn1c2ccc(Cl)cc2c2cc(Cl)ccc21 (stereo not given),-43.9% (active)
5,Cn1cc(-c2nonc2-c2c[nH]c3ccc(Br)cc23)c2cc(Br)ccc21,21%
6,C=C(C)[C@@H]1CC[C@]2(CO)CC[C@]3(C)[C@H](CC[C@@H]4[C@@]5(C)CC[C@H](NCO)C(C)(C)[C@@H]5CC[C@]43C)[C@@H]12,-74.8% (active)
7,C[C@@H](Nc1c(C#N)cnc2ccc(-c3cnc(N)nc3)cc12)c1ccccc1,-8.47% (active)
8,COc1ccc(C(=O)/C=C/c2cc(-c3ccc(OC)c(OC)c3)n[nH]2)cc1OC,-71.6% (active)
9,CC1(C)[C@@H](NOCCCN)CC[C@]2(C)[C@H]3C(=O)C=C4[C@@H]5C[C@](C)(C(=O)O)CC[C@]5(C)CC[C@@]4(C)[C@]3(C)CC[C@@H]12,-39.5% [100 µM] (active)
10,COc1cc(Nc2nc3ccccc3cc2C(=O)Nc2ccc(F)c(F)c2)cc(OC)c1OC,4.15% (active)
11,NC1=NC(c2ccccc2OS(=O)(=O)c2ccc(Br)cc2)n2c(nc3ccccc32)N1 (stereo not given),104%
12,CC(=O)NC1C(O[C@H]2C[C@H]3[C@@H]4CC=C5C[C@@H](O)CC[C@]5(C)[C@H]4CC[C@]3(C)[C@H]2[C@H](C)C(=O)CCC(C)C)OCC(O)C1O (stereo not given in full),51.6%
13,Fc1cnccc1-c1nc2ccc3[nH]ncc3c2c2c1CCCC2,1.78% (active)
14,CC(C)(C)n1cc(-c2ccnc(NCCCNS(=O)(=O)c3ccc(C(F)(F)F)cc3)c2)c(-c2cccc(O)c2)n1,11.8%
15,O=S(=O)(NCCCNc1nccc(-c2c(-c3cccc(O)c3)nc3occn23)n1)c1ccc(F)cc1,100%
16,COc1cccc(/C=C/c2c(C(=O)O)cccc2[N+](=O)[O-])c1OC,108%
17,CCCC(CCC)(C(N)=O)C(=O)O,105%
18,C1CNC(C2=NCCN2)=N1,-26.9% (active)
19,COc1cc(/C=C/c2cc(/C=C/c3ccc(O)c(OC)c3)n(C(=O)c3ccccc3Br)n2)ccc1O,2.97% (active)
20,CNC1=C([N+](=O)[O-])C(c2ccc(OC)cc2)C(C#N)=C(c2ccc[nH]2)O1 (stereo not given),96.1%

row,SMILES,growth
1,O=C(NNc1ccccc1)c1ncc[nH]1,75.6%
2,O=C1/C(=C/c2ccc(-c3ccccc3C(F)(F)F)o2)SC(=S)N1CCc1ccc(O)cc1,28.8%
3,Cc1cc(N2CCCCC2)nc(N2CCN(CC(=O)Nc3ccc4c(ccn4Cc4ccccc4)c3)CC2)n1,37.6%
4,Cc1ccc(Sc2nnc(/N=C3\C(=O)Nc4ccccc43)s2)cc1,102%
5,COc1ccc(/C=C/C(=O)c2ccc(-n3cc(CN4CCN(c5cc6c(cc5F)c(=O)c(C(=O)O)cn6C5CC5)CC4)nn3)cc2)cc1OC,-7.19% (active)
6,COc1ccc(Nc2nnc(-c3ccc(OC)c(OC)c3)o2)cc1,90.8%
7,Cc1ccc(S(=O)(=O)O)c(C)c1,107%
8,Cc1nc(Cl)c2c(n1)N(C)c1ccc(Cl)cc1C(C)C2 (stereo not given),67.1%
9,OC1CSSC1Cn1cnc2c(Nc3ccc(OCc4cccc(F)c4)c(Cl)c3)ncnc21 (stereo not given),-53.2% (active)
10,O=C1c2ccccc2NC(n2sc3ccccc3c2=O)N1c1ccccc1 (stereo not given),106%
11,Cc1n[nH]c(C)c1N=Nc1cccc2c1C(=O)c1ccccc1C2=O,96.2%
12,O=C1/C(=C2/C=Nc3ccccc32)N(O)c2ccccc21,62.2%
13,N#Cc1c(-c2ccc(Cl)cc2)nc2c(c(-c3ccccc3)nn2-c2ccccc2)c1-c1ccc(O)cc1,31.2%
14,O=C(O)CCC(=O)Nc1nnc(-c2ccccc2)s1,116%
15,Cc1ccc(-c2csc(NC(=O)CN3CCN(c4cc5c(cc4F)c(=O)c(C(=O)O)cn5C4CC4)CC3)n2)cc1,3.21% (active)
16,Nc1cc(F)ccc1NC(=O)c1ccc(NC(=O)C/C=C/c2cccnc2)cc1,40.1%
17,CC1(C)CC(OCCCC[P+](c2ccccc2)(c2ccccc2)c2ccccc2)CC(C)(C)N1O,-44.2% (active)
18,Cc1ccc(/C=C(\C#N)c2cc3ccccc3n2C)cc1,23.6%
19,CCC12CCC3c4ccc(O)cc4CCC3C1CC(O)C2O (stereo not given),58.4%
20,O=S1(=O)N(Cc2ccccc2)[C@@H](Cc2ccccc2)[C@H](O)[C@H](O)[C@H](Cc2ccccc2)N1Cc1ccccc1,-27.7% (active)

# Reference: PubChem BioAssay (NCI)
